Inconclusive results are not listed. The source made the active and inactive calls. Rule for the calls: active = hit-call score of the fitted dose curve at least 0.9, where 1 is the maximum; inconclusive = response in the unintended direction; inactive = score below 0.9.
test: ATG_M_19_EcoTox2: Attagene TRANS-FACTORIAL EcoTox-2 HepG2 Assay for M19 Transcription Factor (Internal Marker)
Protocol: ATG_EcoTox2 is a cell-based, multiplexed assay created by modifying the existing Attagene TRANS-FACTORIAL system to include a panel of nuclear receptors from some or all the following species: human (Homo sapiens), african clawed frog (Xenopus laevis), rainbow trout (Oncorhynchus mykiss), japanese medaka (Oryzias latipes), and zebrafish (Danio rerio). The ECOTOX2-FACTORIAL format uses HepG2, a human liver cell line, with measurements taken at 24 hours after chemical dosing in a 24-well plate. ATG_M_19_EcoTox2 is one of 29 assay components calculated in the ATG_EcoTox2 assay. It is designed to make measurements of mRNA induction, a form of inducible reporter, as detected with fluorescence intensity signals by Reverse transcription polymerase chain reaction (RT-PCR) and Capillary electrophoresis technology.The assay endpoint ATG_M_19_EcoTox2 was analyzed in the positive analysis fitting direction relative to DMSO as the negative control and baseline of activity. Using a type of inducible reporter, measures of mRNA for gain-of-signal activity can be used to understand the background control at the transcription factor-level as they relate to the gene. Furthermore, this assay endpoint can be referred to as a secondary readout, because this assay has produced multiple assay endpoints where this one serves a background control function. To generalize the intended target to other relatable targets, this assay endpoint is annotated to the background measurement intended target family, where the subfamily is internal marker.
Human liver HepG2 cells are transiently transfected with multiple reporter transcription units (MRTUs) in 6-well plates using FuGene 6 reagent (Roche; 3 ml FuGene/1 mg DNA). The MRTU constructs are regulated by a cis-regulating element (promoter). Each RTU expresses a GAL4-UAS that regulates the transcription of a nearby target reporter gene sequence. A major difference between the CIS and TRANS system is that in CIS activities of endogenous TFs are measured, whereas the TRANS assay evaluates changes in activities of exogenous, chimeric NR-Gal4 proteins. […] At the end of 24 hour incubation, total RNA was isolated using TriZol reagent (Invitrogen). The isolated RNA is then reverse-transcribed using oligo(dT) primer and Mo-MLV reverse transcriptase (Invitrogen) with DNAse I (Ambion) treatment for 30 min. The one-tenth of the produced cDNA was amplified by PCR using Taq DNA polymerase (Invitrogen) and two reporter sequence-specific primers. […] The fragments were purified using Qiaquick PCR columns (Qiagen), analyzed on an ABI 3130xL genetic analyzer (Applied Biosystems) with peak positions identified by using a set of X-rhodamine (ROX)-labeled MapMarker1000 molecular weight standards (BioVentures). […]

Structure (SMILES)	outcome
C[C@@H]1C[C@H]2[C@@H]3CCC4=CC(=O)C=C[C@]4(C)[C@@]3(F)[C@@H](O)C[C@]2(C)[C@@]1(O)C(=O)COP(=O)(O)O	inactive
Cc1ccc(C)c(OCCCC(C)(C)C(=O)O)c1	inactive
CC(C)(Oc1ccc(Cl)cc1)C(=O)O	inactive
CC(C)(Oc1ccc(CCNC(=O)c2ccc(Cl)cc2)cc1)C(=O)O	inactive
